Screens as filed in PubChem BioAssay.
BoNT F protease: BoNT F light chain protease inhibition. Multiplex microsphere protease cleavage assay, flow cytometry. actives 0.22% (n = 360,000). inhibition, % at 10 µM. AID 588497; in the data active = inhibition above about 35%, passing the limit was not always enough; inconclusive = no clear call, values can overlap the other calls
Autofluor counter: flagged as autofluorescent in microsphere protease counterscreen. fluorescence intensity (no concentration beside the values). compound autofluorescence counterscreen, microsphere flow cytometry; active compounds read high. actives 3.1% (n = 360,000); in the data active = fluorescence intensity above about 16000; inconclusive = no clear call, values can overlap the other calls
CCHFV vOTU inh: CCHFV vOTU protease inhibition | Pep-AMC fluorescence | inhibition, % at 11.5 µM | actives 0.55% (n = 370,000) | AID 651958; in the data active = inhibition above about 30%
Anthrax LF prot: inhibitors of Bacillus anthracis lethal factor protease. P15917. multiplex microsphere protease cleavage assay, LF. inhibition, % at 10 µM. actives 0.12% (n = 360,000)
BoNT-A LC inh2: BoNT A light chain protease inhibition. multiplex microsphere protease substrate cleavage, flow cytometry. inhibition, % at 10 µM. actives 0.17% (n = 360,000)
SARS 3CLpro inh: SARS-CoV 3CLpro protease inhibition; P0C6X7; recombinant SARS-CoV 3CLpro, quenched FRET peptide cleavage; inhibition, % at 6 µM; actives 0.14% (n = 290,000); in the data active = inhibition above about 12%
A number is an active result; n = inactive; u = inconclusive; x = no result given. Most compounds without a hit are left out; they make up all but 3.9% or so of the library. Rule as the data show it, unless noted: active = inhibition above about 30%; inconclusive = no clear call, values can overlap the other calls; inactive = below that.

SMILES	BoNT F protease	Autofluor counter	CCHFV vOTU inh	Anthrax LF prot	BoNT-A LC inh2	SARS 3CLpro inh
O=C(Nc1ccccc1NC(=O)c1ccco1)c1ccco1	n	22408	n	n	n	n
C=CCc1cccc(CNc2c(C)n(C)n(-c3ccccc3)c2=O)c1O	n	16249	n	n	n	n
CCCS(=O)(=O)N1CCN(C(=O)COc2ccc(-c3ccccc3)cc2)CC1	n	n	n	n	n	n
CCc1nc(SCC(=O)NNC(=O)C2CCCCC2)c2ccccc2n1	n	21748	n	n	u	n
Cc1cc2c(cc1C)N(C(=O)CSC1=NCCS1)C(C)(C)c1ssc(=S)c1-2	n	21080	n	n	n	n
CCOc1cc(CCNC(=O)c2cc3sccc3n2CC)ccc1OC	x	x	n	x	x	x
C=C(C)c1cccc(C(C)(C)NC(=O)NCc2ccc(OC)c(OC)c2)c1	n	23352	n	n	n	n
CCOC(=O)c1cnn(-c2cccc(Cl)c2)c1N	n	16767	n	n	n	n
Cc1ccc(C)c(S(=O)(=O)NCc2ccc(C(=O)N3CCCCC3C)cc2)c1 (centres undefined)	n	18934	n	n	n	n
O=C(CSc1nc2ccccc2[nH]1)N1CCCCC1	n	21788	n	n	n	n
CCn1c(SCc2cccc(C)c2)nnc1-c1ccccc1	n	23697	n	n	u	n
O=C1C=C(N2CCOCC2)c2cccc3cccc1c23	n	n	n	n	n	x
CCNCCOC(c1ccccc1)c1ccccc1	n	18751	n	n	u	n
Cc1cccc2c1cnn2C(=O)Nc1cc(F)ccc1F	n	n	n	n	n	n
O=C1NC(=O)N(Cc2ccccc2Cl)C(=O)/C1=C/N1CCOCC1	n	23148	n	n	n	n
O=C(Nc1ccccc1C(=O)N1CCOCC1)c1noc2c1CCCC2	n	n	n	n	n	n
O=C(NCCc1ccccc1)c1ccc(S(=O)(=O)N2CCCCC2)cc1	n	n	n	n	n	x
COc1cc(C2C3=C(CC(C)(C)CC3=O)Nc3c2c(=O)[nH]c(=O)n3Cc2ccccc2)ccc1O (centres undefined)	n	n	n	n	n	n
COC(=O)c1ccc(NS(=O)(=O)c2cccc3cccnc23)cc1	n	18372	n	n	n	n
O=C(Cn1cnc2ccccc21)NCCCN1CCOCC1	n	24254	n	n	n	n
Cc1ccc2c(c1)CCCN2N=O	n	n	n	n	n	n
CCOc1ccccc1NC(=O)CN1CCC(NC(=O)c2ccccc2)CC1	n	n	n	n	n	n
COC(=O)[C@]12C[C@H](CC(=O)N3CCCC3)C(=O)N(CCC3=CCCCC3)C1=C[C@H](C(C)(C)C)O[C@@H]2C	x	x	n	x	x	x
COc1ccc(O)c(-c2cc(-c3ccccc3Cl)[nH]n2)c1	n	n	n	n	n	n
COc1nc(C)ccc1-c1noc(-c2ccco2)n1	n	20448	n	n	n	n
SMILES	BoNT F protease	Autofluor counter	CCHFV vOTU inh	Anthrax LF prot	BoNT-A LC inh2	SARS 3CLpro inh
Cc1ccc(OCC(=O)N2CCN(c3nnc(-c4ccccc4)c4ccccc34)CC2)cc1	n	n	n	n	n	n
CCCCn1c(N(CCOC(C)=O)C(C)=O)nc2ccccc21	n	19843	n	n	n	n
O=C(CSc1nc2ccccc2nc1N1CCCCC1)NCc1ccc(Cl)cc1Cl	x	x	n	x	x	x
CCOC(=O)COc1ccc(C(C)c2ccc(NC(=O)OC(C)(C)C)cc2)cc1 (centres undefined)	x	x	n	x	x	x
C[C@H](O)[C@@H]1CN2CCc3c([nH]c4c(-c5ccccc5)cccc34)[C@@H]2C[C@@H]1N(C)C(=O)Nc1ccccc1	x	x	n	x	x	x
COC(=O)c1ccccc1NC(=O)c1noc2c1CCCC2	n	19950	n	n	n	n
Cc1cccc(NC(=O)c2ccccc2-c2ccccc2)c1	n	n	n	n	n	n
COc1ccc(C=NNC(=O)c2cc(-c3ccc(C)c(C)c3)n[nH]2)cc1OCc1ccccc1	x	x	n	x	x	x
O=C(c1csc2ccccc12)N1CCN(c2ccccn2)CC1	n	n	n	n	n	n
Cc1cccc(NS(=O)(=O)c2ccc(C3CCCCC3)cc2)c1	n	n	n	n	n	n
O=C(Nc1cccc(O)c1)c1ccc(Br)c(S(=O)(=O)N2CCCCC2)c1	n	24544	n	n	n	n
CCNC(=S)NNC(=O)c1cccn(Cc2ccc(Cl)cc2)c1=O	n	22835	n	n	n	n
O=C(Nc1cccc(Cl)c1)Nc1csc([N+](=O)[O-])c1	u	n	n	n	n	n
O=C(CSc1nc(O)cc(=O)n1-c1ccccc1)NCc1ccccc1	n	16693	n	n	n	n
CC(=O)NCCn1c(SCc2cc(=O)n3cc(Cl)ccc3n2)nc2ccccc2c1=O	n	21005	n	n	u	n
CCc1c(C)c2ccc(OCC(N)=O)cc2oc1=O	n	24076	n	n	n	n
COc1ccc(C(=O)NC(=S)NCc2ccc(-c3nc4ccccc4o3)cc2)cc1OC	n	21219	n	n	u	n
CN(C)C=Nc1c(Br)cc(Br)c2nonc12	u	n	n	n	70.7	n
O=C(CN1C(=O)CCSc2ccccc21)Nc1ccc2c(c1)OCCO2	n	16584	n	n	n	n
COc1cc(OC)cc(C(=O)Nc2cccc(NC(=O)c3ccccc3)c2)c1	n	n	n	n	n	n
COc1ccc(C(=O)Nn2c(SCC(=O)c3ccc(Cl)cc3)nc3ccccc3c2=O)cc1	n	20288	n	n	n	n
CNC(=O)CSc1nnc(-c2ccncc2)n1Cc1ccccc1	n	16183	n	n	n	n
CNC(=O)NC1CCCCc2sccc21 (centres undefined)	n	16866	n	n	n	n
CC(C)Oc1ccccc1NC(=O)CSc1nccn1C	n	n	n	n	n	n
c1ccc2c(c1)NC1(CCCCCC1)n1c-2nc2ccccc21	x	x	n	x	x	n
SMILES	BoNT F protease	Autofluor counter	CCHFV vOTU inh	Anthrax LF prot	BoNT-A LC inh2	SARS 3CLpro inh
CC1CN(c2nc3c(c(=O)n(C)c(=O)n3C)n2Cc2c(F)cccc2Cl)CC(C)O1 (centres undefined)	n	18917	n	n	n	n
Cc1c(NC(=O)c2cc(=O)[nH]c3ccccc23)c(=O)n(-c2ccccc2)n1C	n	17099	n	n	n	n
CCOC(=O)N1CCN(C(=O)C2CCN(S(=O)(=O)c3c(C)cc(C)cc3C)CC2)CC1	n	16613	n	n	n	n
CCC(C)NC(=O)CSc1ccc(S(=O)(=O)N2CCN(Cc3ccccc3)CC2)cn1 (centres undefined)	n	n	n	n	n	x
O=C(Nc1ncc(Cc2ccc(SC(F)F)cc2)s1)c1ccccc1	n	21972	n	n	n	n
CCc1cccc(Oc2nn[nH]n2)c1	n	24949	x	n	n	n
COC(=O)c1sc(NC(=O)c2cc(-c3ccccc3)nc3ccccc23)c(C#N)c1C	n	n	n	n	n	n
Cc1cc(C)nc(SCCCn2c(=O)[nH]c3ccccc32)n1	n	16659	n	n	n	n
COc1ccc(C(=O)N(Cc2ccccc2)Cc2cc3cc4c(cc3[nH]c2=O)OCCO4)cc1	n	22249	n	n	n	n
C[C@@H](C(=O)NCc1c(F)cccc1Cl)N1C(=O)N2CCc3c([nH]c4ccccc34)[C@@]2(C)C1=O	n	n	n	n	n	n
